Reference: PubChem BioAssay (NCI)
The panel holds about 79,000 compounds, 15% with a hit somewhere; the sample as a whole holds those more often. Rule as the data show it: active = growth inhibition above about 70%; inactive = the rest.

Columns and labels:
[1] = NCI Yeast Anticancer Drug Screen. Data for the rad50 strain (AID 155);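 also: 0% = growth of vehicle-only cultures of the same strain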; details: S. cerevisiae rad50 strain growth inhibition; at 50.0 µM; active compounds read high
Procedure, shortened: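 Cells are treated with compound, grown, and their growth is then scored against vehicle-only cultures of the same repair-deficient yeast strain.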

[2] = NCI Yeast Anticancer Drug Screen. Data for the mec2-1 strain (AID 157); details: S. cerevisiae mec2-1 strain, at 50.0 µM, active compounds read high
Procedure, shortened: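 Yeast mec2-1 mutant treated with compound. Readout: growth inhibition vs vehicle controls.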

[3] = NCI Yeast Anticancer Drug Screen. Data for the sgs1 mgt1 strain (AID 161);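 also: 0% = growth of cultures given vehicle only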; details: S. cerevisiae sgs1 mgt1 strain, at 50.0 µM, active compounds read high
Procedure, shortened: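 Mutant yeast exposed to compound; growth scored against vehicle-only wells.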

[4] = NCI Yeast Anticancer Drug Screen. Data for the cln2 rad14 strain (AID 165);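 also: 0% = growth equal to vehicle treated cultures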; details: S. cerevisiae cln2 rad14 strain, at 50.0 µM, active compounds read high
Procedure, shortened: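 cln2 rad14 yeast strain; compound exposure; growth inhibition read vs vehicle controls.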

[5] = NCI Yeast Anticancer Drug Screen. Data for the bub3 strain (AID 167); details: S. cerevisiae bub3 mutant strain, at 50.0 µM, active compounds read high
Procedure, shortened: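 Part of a panel of yeast mutants defective in DNA damage repair or cell cycle regulation. Each strain is grown with compound, and inhibition is calculated relative to solvent-treated cultures.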

[6] = NCI Yeast Anticancer Drug Screen. Data for the mlh1 rad18 strain (AID 175); details: S. cerevisiae mlh1 rad18 strain growth inhibition; at 50.0 µM; active compounds read high
Procedure, shortened: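 Yeast w/ defined DNA-repair lesions; compound exposure; growth vs vehicle controls → % inhibition.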

Measured: growth inhibition

c1cc[n+]2cc3c(ccc4cc5cccc[n+]5cc43)cc2c1
inactive: [1] 17.4% | [2] 11.1% | [3] 31.4% | [4] 58% | [5] -2.3% | [6] 11.6%

CC(C)CCCC(C)C1CCC2C3CC=C4CC(C(=O)O)CCC4C3CCC12C (stereo unspecified)
inactive: [1] 26.8% | [2] 21.6% | [3] 14.1% | [4] 21.2% | [5] -3.5% | [6] 22.6%

O=C1CC2(CCC(O)(c3ccc(Cl)cc3)C(C(=O)c3ccc(Cl)cc3)C2)C(=O)c2ccccc2N1 (stereo unspecified)
inactive: [1] -15.1% | [2] -3.55% | [3] -16.9% | [4] -23.5% | [5] -19.4% | [6] -48.6%

COc1ccc(/C=C/C(=O)C(C)(C)CN(C)CCN(C)C)cc1
inactive: [1] -36% | [2] -7.25% | [3] -23.9% | [4] -7.65% | [5] -5.25% | [6] -8.45%

CN1CCC(CN)(c2ccccc2)CC1
inactive: [1] 14.1% | [2] 14.9% | [3] 0.35% | [4] -6.5% | [5] 9.7% | [6] 11.3%

O=C(O)CN=CC(O)C(O)C(O)C(O)CO (stereo unspecified)
inactive: [1] -9.8% | [2] -3.8% | [3] 3.9% | [4] 4.4% | [5] 9.15% | [6] -2.45%

O=[N+]([O-])c1ccc(F)c(Cl)c1
inactive: [1] -10.7% | [2] -25.1% | [3] -1.6% | [4] 4.55% | [5] 9.3% | [6] -7.25%

C=C1SC(=Nc2c(C)cccc2Cl)N(C(=O)c2sc3ccccc3c2Cl)C12CCCCC2
inactive: [1] 8.05% | [2] -16% | [3] 2.3% | [4] 5.6% | [5] 8.85% | [6] 8.75%

C=CCNC(=O)/C=C/C
inactive: [1] 1.95% | [2] 0.65% | [3] -2.1% | [4] 1.8% | [5] 9.75% | [6] -4.35%

Cc1ccc(-c2cnc3c(n2)c(=O)[nH]c(=O)n3C)cc1
inactive: [1] 29.5% | [2] 19.1% | [3] 20.5% | [4] 13.8% | [5] 17.4% | [6] 35.6%

O=C(OC1COC(OCc2ccccc2)C(OC(=O)c2ccccc2)C1OC(=O)c1ccccc1)c1ccccc1 (stereo unspecified)
inactive: [1] 8% | [2] -24.4% | [3] 3.1% | [4] -30.3% | [5] 0.4% | [6] 2.75%

O=C(C[n+]1ccccc1)N/N=C(\Cc1nc2ccc([N+](=O)[O-])cc2[nH]c1=O)C(=O)Nc1cc(Cl)c(Cl)cc1Cl
inactive: [1] 24.2% | [2] 10.1% | [3] 2.5% | [4] -27.8% | [5] 16.9% | [6] 9.35%

C=C(CO)CC(CC(=C)CCS(=O)(=O)c1ccccc1)S(=O)(=O)c1ccccc1 (stereo unspecified)
inactive: [1] 8.55% | [2] 1.75% | [3] -0.9% | [4] 8.85% | [5] 7.35% | [6] -5.75%

C=C(Br)C[N+](CC)(CC)CC
inactive: [1] -14.3% | [2] -3.3% | [3] -9.4% | [4] 15.8% | [5] -8.85% | [6] -9.25%

COc1ccc2c(c1)CC/C(=C\C1(Sc3ccccc3)CC1)C2O (stereo unspecified)
inactive: [1] -12.1% | [2] -3.35% | [3] -10.2% | [4] -16.6% | [5] -10.7% | [6] -15.8%

O=C(COc1ccccc1)Nc1ccc(C(=O)O)cc1
inactive: [1] -2.95% | [2] -3.6% | [3] -3.35% | [4] 1.85% | [5] 22.1% | [6] 25.3%

CC(C)=CC1C(CBr)C1(C)C (stereo unspecified)
inactive: [1] 2.3% | [2] -15.2% | [3] -12.2% | [4] -26.2% | [5] -10.1% | [6] -11%

Nc1cccc2c1-c1ccc([N+](=O)[O-])cc1C2=O
inactive: [1] 7.6% | [2] 18.4% | [3] -6.25% | [4] 5.5% | [5] 5.55% | [6] 4.25%

O=C(C#CP(=O)(O)c1ccccc1)c1ccccc1
inactive: [1] 22.5% | [2] 16.4% | [3] -6.2% | [4] 17.5% | [5] -17.6% | [6] 3.05%

CC1C(O)CC23COC(=O)C2=CCCC3C1(C)CCC1COC(=O)C1 (stereo unspecified)
inactive: [1] -5.05% | [2] -21.9% | [3] 17.9% | [4] 5.85% | [5] -10.4% | [6] 7.45%

CC(=O)N(Cl)c1ccc(N=Nc2ccccc2)cc1F
inactive: [1] 24.5% | [2] 15.1% | [3] 32.5% | [4] -9.7% | [5] -7.7% | [6] 6.8%
